Measurements from PubChem BioAssay (NCI).
Compounds without any hit were thinned out: in the full panel of roughly 83,000, 20% have a hit.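 The test compound was applied at a single concentration to cells in 96-well plates for 48 hours, and percent growth was recorded.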 Unmarked numbers belong to inactive results. The source made the active and inactive calls. How the source made its calls: active means growth percent below 10; inactive means the rest.

Test system: HL-60(TB) leukemia
Test: NCI-60 one-dose screen, 48 h (100 = growth as untreated, 0 = no growth, -100 = all killed)
Details: 10 µM unless noted

SMILES	growth
CC1(C)NCCC[C@]2(C)[C@H]3CC=C4[C@@H]5C[C@@](C)(CO)CC[C@]5(C)CC[C@@]4(C)[C@]3(C)CC[C@@H]12	66.3%
CSc1nc2c(c(=O)n1C)C1(C(=O)N(Cc3ccccc3)c3ccccc31)c1c(nc(SC)n(C)c1=O)N2	73.4%
Cn1cnc([N+](=O)[O-])c1N1c2ccncc2Sc2ccncc21	87.5%
COc1cc2ncnc(Oc3ccc(NC(=O)Nc4ccc(CN5CCOCC5)c(C(F)(F)F)c4)c4ccccc34)c2cc1OC	-23% (active)
Cn1cc(-c2ccc3ncc(-c4ccc(CC(=O)Nc5cc(C(C)(C)C)no5)cc4)nc3c2)cn1	40.4%
CC(C)=CCC[C@H](C)c1ccc(C)c2c1OCN(CCO)C2	90.8%
Nc1ccc(-c2ccc(-c3ccccc3N)c3[nH]c4ccccc4c23)cc1	5.47% (active)
CCCCCCN(CCCCCC)CC(O)c1cccc2ccc(Cl)cc12 (stereo not given)	69.5%
Brc1cccc(-c2cc(-c3ccc4nccnc4c3)[nH]n2)c1	14.9% [25 µM]
c1ccc(-c2oc(-c3ccccc3)c3ccccc23)cc1	109%
